# Experimental data as given in PubChem BioAssay AID1240 (Sanford-Burnham Center for Chemical Genomics, 2008).
# Among all 50,000 compounds or so, about 800 (1.6%) showed an effect of 50% or more. What follows is part of a selection rich in strong results, with near analogues and random picks from the rest.
# Biological target: Bcl-2-like protein 10 (Homo sapiens) (UniProt Q9HD36)
# Assay: TR3 peptide-Bcl-B binding displacers, biochemical primary FP assay, phenotype converters (AID 1240);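 further: 0% = Bcl-B with tracer peptide and DMSO and 100% = tracer peptide lacking Bcl-B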
# Details: GST-Bcl-B / FITC-TR3 peptide fluorescence polarization; stronger effect = higher value; compound at 3.75 mg/L
# Chain of Bcl-2-like protein 10 (Homo sapiens) (Q9HD36 whole entry, looked up): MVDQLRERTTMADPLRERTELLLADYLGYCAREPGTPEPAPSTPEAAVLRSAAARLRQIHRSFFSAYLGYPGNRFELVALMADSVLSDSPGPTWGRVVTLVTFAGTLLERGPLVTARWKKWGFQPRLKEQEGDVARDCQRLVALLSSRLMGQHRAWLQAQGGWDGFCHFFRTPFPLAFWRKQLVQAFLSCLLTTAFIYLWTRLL
row,SMILES,displacement
1,CCc1cc2c(=O)c(-c3nc4ccccc4s3)coc2c(CN(C)C)c1O,-15%
2,O=C(O)c1ccccc1S(=O)CCO (stereo unspecified),6.8%
3,COc1ccc(CC(=O)N=Nc2c(O)n(CN3CCN(C)CC3)c3ccccc23)cc1,-3%
4,CC(C)OC(=O)c1c(-c2ccc(F)cc2)csc1N,1.3%
5,Cc1cccc(C(=O)Nc2ccc3oc(-c4ccc(N(C)C)cc4)nc3c2)c1,35.7%
6,COc1ccc(-n2nnnc2C(Cl)(Cl)c2nnnn2-c2ccc(OC)cc2)cc1,5.8%
7,O=C1c2ccc3c4c(ccc(c24)C(=O)N1Cc1ccco1)CC3,9.5%
8,Cn1c(=O)cc2c3c(c(Nc4cccc(Cl)c4)ccc31)C(=O)c1ccccc1-2,15.7%
9,CCOc1ccc(C(=O)Nc2ccc(O)c(-c3nc4ccccc4s3)c2)cc1Cl,6.3%
10,Cc1ccc2c(c1)C1C=CCC1C(c1ccc([N+](=O)[O-])cc1)N2 (stereo unspecified),12.2%
11,CN(C)c1ccc(/C=C2\SC(N3CCN(C4=NC(=O)/C(=C\c5ccc(N(C)C)cc5)S4)CC3)=NC2=O)cc1,-12.9%
12,COc1ccc(C(=O)/C=C/c2ccc(-c3ccc([N+](=O)[O-])cc3)o2)cc1,133%
13,COCCCNC(=O)C(=O)Nc1ccccc1F,-11.9%
14,Cc1cc(/C=C2/NC(=S)NC2=O)c(C)n1-c1cccc(Cl)c1,-12.9%
15,COc1ccc(C(=O)Nc2cccc(NC(=O)c3ccc(F)cc3)c2)cc1Br,2.2%
16,O=C(COc1ccccc1[N+](=O)[O-])Nc1ccc2oc(-c3ccccc3F)nc2c1,2.9%
17,Cc1ccccc1/C=C1/SC(=Nc2ccc(F)cc2)NC1=O,7.8%
18,O=C(O)c1cc(C(=O)O)cc(N2C(=O)c3ccc(Oc4cccc([N+](=O)[O-])c4)cc3C2=O)c1,3.2%
19,O=C1NC(=O)N(c2ccccc2)C(=O)/C1=C\c1ccc(-c2ccc([N+](=O)[O-])cc2Cl)o1,11.5%
20,CN(C)/C=C1/C=C(c2ccccc2)OC1=O,-11.5%
21,O=C1c2ccccc2C(=O)N1c1ncc(Cc2cccc(C(F)(F)F)c2)s1,-5.8%
22,CCC1=NN2C(=N)/C(=C/c3ccc(-c4ccccc4[N+](=O)[O-])o3)C(=O)N=C2S1,1.5%

row,SMILES,displacement
1,Cc1oc2c(CN3CCCC3)c(O)ccc2c(=O)c1-c1nc2ccccc2s1,12.7%
2,N#C/C(=N\Nc1ccccc1F)c1nc(-c2ccccc2)cs1,7.2%
3,O=C(c1ccccc1)N1CCN(c2nc(-c3ccccc3)c3cc(Cl)ccc3n2)CC1,10.6%
4,Cn1c(O)c(N=NC(=O)c2ccccc2NC(=O)c2ccccc2)c2ccccc21,-4%
5,NC(=O)SCC(=O)Nc1ccccc1O,4.9%
6,CC(=O)Nc1cccc(NC(=O)c2cccc(I)c2)c1,-1.5%
7,O=C(/C=C\Nc1ccc2c(c1)OCO2)c1ccc2c(c1)OCO2,104%
8,OC(CNCc1ccccc1)(c1ccccc1)c1ccc(Cl)cc1 (stereo unspecified),-9.4%
9,COc1cccc(C(=O)Nc2ccc(Cl)c(-c3nc4cc(Cl)ccc4o3)c2)c1,105%
10,Cc1cc(/C=C2/NC(=S)NC2=O)c(C)n1-c1ccc(N2CCOCC2)cc1,-9%
11,CCOc1cc(/C=C2\SC(=S)NC2=O)ccc1OCc1c(C)no[n+]1[O-],117%
12,CCOc1ccc(/C=C2\N=C(c3ccccc3F)OC2=O)cc1,11%
13,CNc1ccc([N+](=O)[O-])cc1N/C=C1\CCc2ccccc2C1=O,126%
14,Cc1occc1C(=O)N/N=C/c1ccccc1,4.2%
15,O=C(O)CSCCCN1C(=O)c2cccc3cccc(c23)C1=O,8%
16,Nc1nonc1N=Cc1cc(Br)ccc1O,-12.8%
17,O=c1/c(=C/c2ccc(Sc3ccccc3)o2)sc2nc3ccccc3n12,48.5%
18,CS(=O)(=O)N(CC(=O)Nc1ccc(Cl)cc1)c1ccc(Br)cc1,3.3%
19,CSc1nc2sc3c(c2c(=O)[nH]1)CCN(Cc1ccccc1)C3,81%
20,O=C(CC1S/C(=N\N=C\c2ccccc2)NC1=O)Nc1ccc(C(=O)O)cc1 (stereo unspecified),69.5%
21,C(=C(\c1ccccc1)c1nc2ccccc2[nH]1)/c1ccco1,2.2%
22,Cc1ccc(-c2ccc(C(=O)Nc3cccnc3)o2)cc1Cl,5.6%

row,SMILES,displacement
1,Cc1ccccc1NC(=O)c1c(NC(=O)c2ccccc2Br)sc2c1CCCCC2,76.6%
2,O=C1/C(=C/c2cn(-c3ccccc3)nc2-c2ccco2)SC(=S)N1C1CCS(=O)(=O)C1 (stereo unspecified),11.2%
3,CN1C(=O)C(=Cc2cn(CC(=O)Nc3ccccc3)c3ccccc23)C(=O)N(C)C1=O,-6.8%
4,O=C(/C=C/c1ccccc1)Nc1ccc(-c2nc3ccccc3o2)c(O)c1,127%
5,O=C1NC(=S)N(c2ccc(Cl)cc2)C(=O)C1=Cc1ccsc1,8.3%
6,O=c1oc(-c2ccco2)nc2ccccc12,15.9%
7,COc1ccc(OC)c(NS(=O)(=O)c2cccc([N+](=O)[O-])c2)c1,2.1%
8,O=C(CSc1nnc(-c2ccccc2)c(-c2ccccc2)n1)Nc1nccs1,4.6%
9,COc1ccccc1N1CCN(C(=O)COc2ccc(Cl)cc2C)CC1,-4.5%
10,COc1ccccc1/C=C1\SC(=S)N(Cc2ccco2)C1=O,1%
11,CN1CCN(Cc2c(O)ccc3cc(-c4ccccn4)c(=O)oc23)CC1,25.9%
12,NC(=O)c1cccc(N=Cc2c(O)ccc3ccccc23)c1,-0.3%
13,COc1cc(C(=O)Nc2cccc(-c3cc4ccccc4oc3=O)c2)cc(OC)c1OC,3.9%
14,CCOc1cccc(=O)c2c(C)oc(C)c12,16.8%
15,CC1(C)Cc2ccccc2C(N/N=C/c2ccc(Cl)cc2)=N1,-3.6%
16,C=CCn1c(O)c(C2=c3cc(Cl)ccc3=NC2=O)sc1=S,-14.2%
17,COc1cccc(C2C(C(=O)Nc3ccccc3)=C(C)N=c3s/c(=C\c4ccc(N(C)C)cc4)c(=O)n32)c1 (stereo unspecified),73.6%
18,O=C1OC(c2ccc(F)cc2)=N/C1=C\c1cccc(Br)c1,74.2%
19,CCSc1nnc2c(n1)OC(c1ccc(OCc3ccccc3)cc1)Nc1ccccc1-2 (stereo unspecified),120%
20,COc1ccc2nc(NS(=O)(=O)c3ccc(Cl)cc3)c(Nc3ccc4[nH]c(=O)[nH]c4c3)nc2c1,-2.9%
21,Cc1cc(C(=O)NC2CCSC2=O)ccc1[N+](=O)[O-] (stereo unspecified),-2.7%
22,Cc1cc(C)nc(NS(=O)(=O)c2ccc(NC(=O)CSc3ncn[nH]3)cc2)n1,5.3%

row,SMILES,displacement
1,Cc1c(Cl)cccc1N=Cc1ccc[nH]1,11.3%
2,COc1ccc(CCNC(=O)/C=C\c2ccccc2)cc1OC,6.7%
3,O=C1NC(=Nc2ccc(Cl)cc2)SC1Cc1cccc([N+](=O)[O-])c1 (stereo unspecified),-4.7%
4,O=c1oc2ccccc2nc1/C=C(\O)c1cccs1,61.3%
5,O=Cc1cccc(OCc2ccccc2F)c1,-0.4%
6,CC(C(=O)NN)C1=NC(C)(C)Cc2ccccc21 (stereo unspecified),-17.7%
7,COc1cc(/C=C2\C=C(c3ccc(Cl)cc3)OC2=O)cc(Br)c1OC,-9.5%
8,O=[N+]([O-])c1cccc(S(=O)(=O)N2CCc3ccccc3C2)c1,0%
9,CCN(CC)c1ccc(/C=C2\C(=O)NC(=O)N(c3ccc(Br)c(C)c3)C2=O)o1,42.6%
10,O=C1NC(=Nc2ccc(O)cc2)S/C1=C/C=C/c1ccccc1,-5.6%
11,Cc1ccc(/C=C2\SC(=Nc3ccc(F)cc3)NC2=O)o1,101%
12,O=c1[nH]c(O)c(C=Nc2ccc(F)c(F)c2)c(=O)[nH]1,166%
13,CCOC(=O)COc1ccc(/C=C2\C(=O)NC(=O)N(c3ccc(OC)cc3)C2=O)cc1OC,0.6%
14,COC(=O)c1ccccc1NC(=O)CSc1nnc(-c2cccc(F)c2)n1-c1ccccc1,-1.1%
15,O=C(c1ccc(N2CCN(C(=O)c3ccc(F)cc3F)CC2)cc1)c1cccc(F)c1,72.1%
16,CCOc1ccccc1/C=C1\C(=O)NC(=O)N(c2ccc(Br)c(C)c2)C1=O,-7.9%
17,CC1(C)CC(NC(=S)Nc2cccc(Cl)c2)CC(C)(C)N1,-3.3%
18,COc1ccc(-c2occ(C(=O)O)c2C(=O)O)cc1,0.2%
19,CCOC(=O)c1ccc(N/C=C/C(=O)c2cccs2)cc1,14.1%
20,CCOC(=O)C(=O)Nc1ccc(S(=O)(=O)Nc2nccc(C)n2)cc1,27.4%
21,COC(=O)CSc1nc(NC(C)=O)nc(C)c1Br,4.5%
22,CCOc1cc(/C=C2\SC(=Nc3cccc(Cl)c3C)NC2=O)ccc1O,-11.7%

row,SMILES,displacement
1,COC(=O)c1cc(Cl)c(NC(=O)C(c2ccccc2)c2ccccc2)cc1OC,-16.6%
2,O=C(CN1C(=O)/C(=C/c2cccc(Br)c2)SC1=S)Nc1ccccn1,69%
3,CCCCOc1cccc(NC(=O)c2cccc([N+](=O)[O-])c2C)c1,5%
4,Cc1c(-c2ccc(Cl)cc2)nc2ccccc2c1C(=O)O,-6.5%
5,C=CCn1c(O)c(/C=C2\C=Nc3ccccc32)c(=O)[nH]c1=S,-2.9%
6,COc1ccc(N2C(=O)C3C(c4ccccc4Cl)OC4(C(=O)c5ccccc5C4=O)C3C2=O)c(OC)c1 (stereo unspecified),12.5%
7,O=C(Nc1ccccc1F)c1ccc(CSc2ccc(Cl)cc2)cc1,6%
8,COc1cc(OC)cc(C(=O)Nc2ccc3oc(-c4ccc(I)cc4)nc3c2)c1,-5.8%
9,O=C(/C=C/c1ccco1)Nc1ccc(-c2nc3ncccc3o2)cc1,-8.2%
10,COc1ccc(N=C2NC(=O)/C(=C/c3ccc(Cl)cc3)S2)cc1,10.7%
11,COc1cc(OC)cc(C(=O)Nc2cc(-c3nc4cc(Cl)ccc4o3)ccc2C)c1,110%
12,COc1ccc(/C=C2\SC(=S)N(NC(=O)c3cccnc3)C2=O)cc1,3.4%
13,NS(=O)(=O)c1cccc(NC(=O)c2cc(I)ccc2Cl)c1,-1.9%
14,Cn1c(=O)c(N)c2c3c(c(Br)ccc31)C(=O)c1ccccc1-2,159%
15,CCOc1ccccc1NC(=O)CN1C(=O)/C(=C/c2cccc(Br)c2)SC1=S,78.7%
16,CN(C)c1ccc(N/C(N)=N/c2nc(C(F)(F)F)cc(=O)[nH]2)cc1,-5.8%
17,CC(C)CCOC(=O)c1ccc2c3c(onc13)-c1ccccc1C2=O,21%
18,O=C1NC(=S)N/C1=C/c1ccc(-c2cccc(Br)c2)o1,15.5%
